Growth activity, negative = inhibition data for 62 molecules are collected here from PubChem BioAssay AID1259249 (Broad Institute, 2017).

Each structure is given as a SMILES string. “And” between values parts separate entries of the source, which are not always exact repeats. Equal entries are not always repeated. Among all 86,000 compounds or so, about 220 (0.26%) were called active.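 How the source made its calls: active means mean growth activity at or below -80% and every replicate also at or below -80%; inconclusive means mean at or below -80% but some replicate above -80%; inactive means mean growth activity above -80%.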 For the sample, actives were picked, then their nearest neighbours and some compounds at random.

A short description of this test: C. difficile growth inhibitors, primary screen, HTS (AID 1259249).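 Further: 0% = DMSO wells and -100% = levofloxacin 16 µg/mL wells.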 As to conditions: Clostridium difficile clinical isolate growth, OD600, 24 h; active compounds read low; screened at 16 µg/mL (by protocol).
For `CC(=O)N1[C@H](CNC(=O)CN(C)C)[C@H](c2ccc(C3=CCCC3)cc2)[C@@H]1CO`, the growth activity, negative = inhibition was -3.19% (inactive). In the case of `C[C@@H]1CN([C@@H](C)CO)S(=O)(=O)c2ccc(/C=C/c3ccccc3)cc2O[C@H]1CN(C)C(=O)Nc1cc(F)ccc1F` it was 4.39% (inactive). In the case of `Cc1noc(C)c1NC(=O)N(C)C[C@H]1OCCCC[C@@H](C)Oc2ccc(NS(=O)(=O)c3ccc(Cl)cc3)cc2C(=O)N([C@@H](C)CO)C[C@H]1C` it was -9.03% (inactive).

For `CCCNC(=O)N1CC2(CCN(Cc3ccc(F)cc3)CC2)c2c([nH]c3cc(OC)ccc23)[C@@H]1CO`, the growth activity, negative = inhibition was -2.16% (inactive). Under `C/C=C/c1ccc([C@@H]2[C@H](CO)N(CCC(F)(F)F)C23CN(C(=O)CC)C3)cc1` stands 8.71% (inactive); under `CO[C@@H]1CN(C)C(=O)c2ccc(NC(=O)Nc3cc(Cl)cc(Cl)c3)cc2OC[C@H](C)NC[C@H]1C`, -99.2% (active); under `CCCNC(=O)N1[C@H](CO)[C@@H]2c3ccccc3N(C(=O)C3CC3)C[C@@H]21`, 1.07% (inactive). Under `CN1C(=O)c2cc(NC(=O)C3CCCCC3)ccc2OC[C@H]2O[C@@H](CC(=O)NC3CCCC3)CC[C@@H]21` stands -2.9% (inactive).

Take `CC(=O)N1CC[C@@H]2[C@H](CO)Nc3ccc(C#Cc4ccccc4F)cc3[C@@H]21`: the growth activity, negative = inhibition was -13.8% (inactive). In the case of `CCS(=O)(=O)Nc1ccc2c(c1)C(=O)N(C)[C@@H]1CC[C@@H](CC(=O)NC)O[C@H]1CO2` it was 3.49% (inactive); in that of `COC(=O)[C@@H]1[C@@H](CO)[C@@H]2Cn3c(ccc(-c4ccc(OC)cc4)c3=O)[C@@H]2N1S(C)(=O)=O`, -4.77% (inactive). In the case of `COCc1cn(CC[C@H]2CC[C@H](NC(=O)Cc3cccnc3)[C@H](CO)O2)nn1`, the growth activity, negative = inhibition is 1.58% (inactive). With `C/C=C/c1ccccc1[C@H]1[C@@H](C#N)N(C(C)=O)[C@@H]1CO`, the growth activity, negative = inhibition was -2.31% (inactive). In the case of `Cc1noc(C)c1S(=O)(=O)N(C)C[C@@H]1OCCCC[C@@H](C)Oc2ccc(NC(=O)c3ccccc3)cc2C(=O)N([C@H](C)CO)C[C@H]1C` it was 5.17% (inactive); in that of `COc1ccc2c3c([nH]c2c1)[C@H](CO)N(C(=O)Nc1ccc(F)cc1)CC31CN(S(=O)(=O)c2cccc(F)c2)C1`, 0.0849% (inactive); in that of `O=C(C[C@@H]1CC[C@H](NS(=O)(=O)c2ccc(F)cc2)[C@@H](CO)O1)NCc1ccccc1F`, -8.59% (inactive).

As for `COc1ccc2c3c([nH]c2c1)[C@@H](CO)NCC31CN(S(=O)(=O)c2cccs2)C1`, the growth activity, negative = inhibition is -6.75% (inactive). In the case of `CN(C)CC(=O)N1[C@H](C(=O)NC2CCC2)[C@@H](CO)[C@@H]2Cn3c(ccc(-c4ccc(F)cc4)c3=O)[C@@H]21`, the growth activity, negative = inhibition is -0.849% (inactive). In the case of `CN(C)C(=O)C[C@@H]1CC[C@H]2[C@@H](COC[C@H](O)CN2S(=O)(=O)c2ccccc2)O1` it was 0.743% (inactive) and 2.09% (inactive). Consider `CCCC(=O)N1CC2(CN(C(=O)NC(C)C)C2)c2c([nH]c3cc(OC)ccc23)[C@@H]1CO`, for which the growth activity, negative = inhibition is -10.9% (inactive). Consider `N#C[C@H]1[C@@H](c2ccccc2C2=CCCC2)[C@H](CO)N1C(=O)c1cccc(F)c1`, for which the growth activity, negative = inhibition was -5.69% (inactive).

`CO[C@H]1CN(C)C(=O)c2ccc(NC(=O)Nc3ccc4c(c3)OCO4)cc2OC[C@H](C)NC[C@H]1C`: the growth activity, negative = inhibition was -11.3% (inactive). As for `CO[C@@H]1CN(C)C(=O)c2ccc(NS(=O)(=O)c3ccc(Cl)cc3)cc2OC[C@@H](C)N(C)C[C@@H]1C`, the growth activity, negative = inhibition was -1.74% (inactive). Under `O=C(C[C@@H]1CC[C@@H](NC(=O)C2CCOCC2)[C@H](CO)O1)NCC1CC1` stands 1.16% (inactive). Under `O=C(Nc1ccc(F)cc1)N1C[C@@H]2[C@H](c3ccccc31)[C@H](CO)N2Cc1ccccc1` stands 3.9% (inactive); under `C[C@H]1CN([C@@H](C)CO)C(=O)c2cc(C#CC3CCCCC3)cnc2O[C@@H]1CN(C)C(=O)Cc1ccccn1`, -14% (inactive); under `COc1ccccc1C(=O)N1C[C@H]2[C@@H](c3ccccc31)[C@H](CO)N2C(=O)C1CC1`, -5.43% (inactive). In the case of `COc1ccc(CN(C)C[C@H]2OCCCC[C@H](C)Oc3ccc(NS(C)(=O)=O)cc3C(=O)N([C@H](C)CO)C[C@@H]2C)cc1` it was -0.222% (inactive); in that of `C[C@@H]1CCCCO[C@@H](CN(C)C(=O)Nc2ccc3c(c2)OCO3)[C@H](C)CN([C@H](C)CO)C(=O)c2cc(NC(=O)CCCN(C)C)ccc2O1`, 5.23% (inactive); in that of `COc1ccc2c3c(n(C)c2c1)[C@@H](CO)N(C)CC31CN(CC2CC2)C1`, 1.27% (inactive).

On to `CCS(=O)(=O)N1CC2(CN(Cc3ccccc3)[C@@H](CO)c3c2c2ccc(OC)cc2n3C)C1`, for which the growth activity, negative = inhibition is 10.4% (inactive). In the case of `CN1C(=O)c2cc(NC(=O)C3CC3)ccc2OC[C@H]2O[C@H](CC(=O)O)CC[C@H]21` it was 3.37% (inactive); in that of `CCCNC(=O)N1[C@@H]2CNC[C@H]1C2c1ccc(-c2cccc(C)c2)cc1` (some centres not stated), -6.26% (inactive) and -5.23% (inactive); in that of `COc1ccc(C#Cc2ccc3c(c2)[C@H]2[C@H](CCN2Cc2nccs2)[C@@H](CO)N3)cc1`, -3.82% (inactive). On to `C[C@@H]1CCCCO[C@@H](CN(C)C(=O)CCC(F)(F)F)[C@H](C)CN([C@@H](C)CO)C(=O)c2cc(NC(=O)CCCN(C)C)ccc2O1`, for which the growth activity, negative = inhibition is 2.21% (inactive). In the case of `COc1ccc(C#Cc2cccc(-c3nc(C(=O)O)cc4c3[C@@H](CCO)N(S(=O)C(C)(C)C)C4)c2)cc1OC` (some centres not stated) it was -2.07% (inactive); in that of `Cc1ccccc1S(=O)(=O)N1C[C@@H]2N[C@H](C1)C2c1ccc(-c2cccc(C(=O)N(C)C)c2)cc1` (some centres not stated), 4.24% (inactive); in that of `O=C(NC1Cc2ccccc2C1)[C@@H]1[C@@H](CO)[C@@H]2Cn3c(ccc(C4=CCCC4)c3=O)[C@H]1N2CC1CC1`, -0.745% (inactive). As for `O=C(C1CCC1)N1CC(=O)N2[C@@H](CO)[C@@H](c3ccc(C#Cc4cccc(F)c4)cc3)[C@@H]2C1`, the growth activity, negative = inhibition is -12.4% (inactive). Take `CC(=O)N1[C@H](CO)[C@H](c2ccccc2)[C@H]1CN(C(=O)c1ccccc1F)C(C)C`: the growth activity, negative = inhibition is 2.62% (inactive). With `COc1ccc(CN(C)C[C@@H]2OCCCC[C@@H](C)Oc3ccc(NC(=O)Nc4ccc(C(F)(F)F)cc4)cc3C(=O)N([C@H](C)CO)C[C@H]2C)cc1`, the growth activity, negative = inhibition is -85.2% (active). In the case of `COCC(=O)N1[C@H](CO)[C@H](c2ccccc2C2=CCCCC2)[C@@H]1C#N`, the growth activity, negative = inhibition is -0.454% (inactive). In the case of `C/C=C/c1ccc([C@H]2[C@H](CO)N(C(=O)CN(C)C)C23CN(C(=O)C2CC2)C3)cc1` it was -0.638% (inactive); in that of `CCS(=O)(=O)N1CC(=O)N2[C@H](CO)[C@@H](c3ccc(C#Cc4cccc(F)c4)cc3)[C@@H]2C1`, -11.9% (inactive).

In the case of `CN(C)CC(=O)N[C@H]1CC[C@H](CCNC(=O)C2CCCCC2)O[C@H]1CO`, the growth activity, negative = inhibition is -2.36% (inactive).

On to `COc1ccc2c3c([nH]c2c1)[C@H](CO)N(Cc1nccs1)CC31CCN(C(=O)C2CCC2)CC1`, for which the growth activity, negative = inhibition was -4.33% (inactive). With `COc1cccc(NC(=O)N(C)C[C@@H]2Oc3ncc(Br)cc3C(=O)N([C@@H](C)CO)C[C@H]2C)c1`, the growth activity, negative = inhibition is 4.14% (inactive). Under `C[C@@H]1CN([C@@H](C)CO)C(=O)c2cc(NS(=O)(=O)c3cn(C)cn3)ccc2O[C@@H](C)CCCCO[C@H]1CN(C)S(=O)(=O)c1cccs1` stands 1.84% (inactive); under `O=C(Cc1cccnc1)N1CC(=O)N2[C@@H](CO)[C@@H](c3ccc(C#CC4CCCC4)cc3)[C@@H]2C1`, -15.5% (inactive).

For `COc1ccc2c3c(n(C)c2c1)[C@@H](CO)N(C(=O)Nc1ccccc1F)CC31CCN(C(=O)c2ccccc2F)CC1`, the growth activity, negative = inhibition is -1.72% (inactive). `COc1ccc2c3c([nH]c2c1)[C@@H](CO)N(Cc1nccs1)CC31CCN(C(=O)C2CCCC2)CC1`: the growth activity, negative = inhibition is 1.43% (inactive). On to `CN1CCCCN2[C@@H](CO)[C@@H](c3ccc(C4=CCCC4)cc3)[C@@H]2C1`, for which the growth activity, negative = inhibition is 0.437% (inactive). In the case of `Cc1ccc(-c2ccc3c(c2)O[C@H](CN(C)C(=O)CC2CC2)[C@@H](C)CN([C@H](C)CO)S3(=O)=O)cc1`, the growth activity, negative = inhibition is 3.19% (inactive). On to `C[C@@H]1CCCCO[C@H](CN(C)Cc2ccc(C(F)(F)F)cc2)[C@H](C)CN([C@@H](C)CO)C(=O)c2cc(N(C)C)ccc2O1`, for which the growth activity, negative = inhibition is 3.85% (inactive).

Take `CO[C@H]1CN(C)C(=O)c2ccc(NS(=O)(=O)c3ccccc3)cc2OC[C@H](C)N(Cc2nccs2)C[C@@H]1C`: the growth activity, negative = inhibition is 1.37% (inactive).

As to `COc1ccc(CN(C)C[C@@H]2OCCCC[C@H](C)Oc3ccc(NS(=O)(=O)c4ccc(F)cc4)cc3C(=O)N([C@H](C)CO)C[C@H]2C)cc1`, the growth activity, negative = inhibition is 8.17% (inactive). In the case of `COCC#Cc1ccc([C@@H]2[C@H](CO)N3C(=O)CN(C(=O)C4CCC4)C[C@@H]23)cc1` it was -5.13% (inactive). With `COc1ccc2c3c(n(C)c2c1)[C@H](CO)N(CC1CC1)CC31CCN(C(=O)c2ccccc2)CC1`, the growth activity, negative = inhibition is 22.3% (inactive). In the case of `CCCc1cn(CC[C@@H]2CC[C@@H](NC(=O)C3CC3)[C@H](CO)O2)nn1`, the growth activity, negative = inhibition was -2.37% (inactive). Take `CCCNC(=O)N1CC2(C1)[C@H](c1ccccc1)[C@@H](CO)N2Cc1cccc(Cl)c1`: the growth activity, negative = inhibition was 17% (inactive).

Turning to `COc1ccc(CN(C)C[C@H]2OCc3cn(nn3)CCCC(=O)N([C@@H](C)CO)C[C@@H]2C)cc1`, the growth activity, negative = inhibition is -0.425% (inactive). As to `C[C@@H]1CN([C@@H](C)CO)C(=O)c2cc(-c3cccnc3)cnc2O[C@@H]1CN(C)C(=O)C1CC1`, the growth activity, negative = inhibition was 4.12% (inactive).
